Results: PubChem BioAssay AID1986 (Sanford-Burnham Center for Chemical Genomics, 2009)
Hit rate of the full screen: of about 290,000 compounds, about 890 (0.31%) were called active. The sample holds actives, similar compounds and a random draw of the others, so the mix is not that of the screen. Rule as the data show it: active = inhibition mostly above about 52% (no sharp cut-off); inactive = mostly below about 76%.

Assay: inhibitors of HIV fusion peptide binding, primary screen, biochemical, uHTS, fluorescence dequenching (AID 1986)
Details: cell-free peptide binding, 30 min, stronger effect = higher value
[1] = measured here: repeat confirmation average inhibition, at 18.6 µM

| Structure (SMILES) | inhibition (at 20 µM) | inhibition [1] [%] |
| --- | --- | --- |
| COc1ccccc1S(=O)(=O)Cc1ccc(C(=O)NCc2ccco2)o1 | 1.6% (inactive) |  |
| O=S(=O)(c1ccccc1)N1CCC(Oc2ccc(-n3cnnn3)cc2)CC1 | 0.5% (inactive) |  |
| COc1ccc(OC)c(CNC(=O)CCSCc2ccc(F)cc2Cl)c1 | 0% (inactive) |  |
| CCOC(=O)c1ccc(N=Nc2c(C)c(C#N)c(O)[nH]c2=O)cc1 | 4.3% (inactive) |  |
| O=C(Nc1cc(S(=O)(=O)N2CCOCC2)ccc1N1CCOCC1)c1cccc(S(=O)(=O)N2CCCCC2)c1 | 0.7% (inactive) |  |
| O=C(NNC(=O)c1ccc([N+](=O)[O-])cc1)c1ccc(Br)cc1 | 2% (inactive) |  |
| COc1cc(/C=C2\S/C(=N/S(=O)(=O)Cc3ccccc3)NC2=O)c([N+](=O)[O-])cc1OC | 25.9% (inactive) |  |
| CCCN1CCN(C(=O)CCn2c(=O)c3cccn3c3cccnc32)CC1 | 0.2% (inactive) |  |
| CCOC(=O)c1nnn(-c2nonc2N)c1CN1CCCC1 | -0.2% (inactive) |  |
| O=C(c1cccnc1)N1CCN(Cc2ccc3c(c2)OCO3)CC1 | 2.7% (inactive) |  |
| O=C(CN1C(=O)/C(=C/c2ccco2)SC1=S)Nc1ccc(C(=O)O)c(O)c1 | 76.4% (active) |  |
| Cc1c(Cl)c(C(=O)NC2C3CC4CC(C3)CC2C4)nn1C (centres undefined) | -1.2% (inactive) |  |
| O=c1cc2oc3cc(O)c(O)cc3c(-c3ccccc3O)c-2cc1O | 148% (inactive) |  |
| O=C1NC(=S)S/C1=C\c1ccc(SCc2ccccc2)o1 | 72.3% (inactive) | 15.9 |
| CC(C)CSC1=NSC2=NC(=O)/C(=C\c3coc4ccccc4c3=O)C(=N)N12 | 148% (inactive) |  |
| COc1ccccc1/C=C/C(=O)NCC(=O)n1nc(C)cc1C | 0.9% (inactive) |  |
| COc1ccc2c(Cl)c(C(=O)NN)sc2c1 | 1.3% (inactive) |  |
| COc1cc(NC(=O)c2cnn3c(C(F)F)cc(C4CC4)nc23)c(OC)cc1Cl | -0.3% (inactive) |  |
| Cc1ccc(S(=O)(=O)Nc2nc(-c3ccc(F)cc3)cs2)cc1 | 20% (inactive) |  |
| O=C(Nc1nc(-c2ccco2)c(-c2ccco2)s1)C1CC(=O)N(c2ccc3c(c2)OCCO3)C1 (centres undefined) | 59.5% (active) |  |

| Structure (SMILES) | inhibition (at 20 µM) | inhibition [1] [%] |
| --- | --- | --- |
| CC1CCN(Cc2c(O)ccc3c2O/C(=C\c2ccco2)C3=O)CC1 | 56.7% (active) | 90.4 |
| O=C1NC(=Nc2ccccc2Cl)S/C1=C\c1cc([N+](=O)[O-])ccc1O | 89.1% (active) | 124 |
| Cn1c(N=Nc2ccccc2)nc2ccccc21 | 101% (active) |  |
| O=S(=O)(NCc1ccccc1F)NCc1ccccc1F | -1.9% (inactive) |  |
| N#Cc1c(N)sc2c1CCN(CCc1ccccc1)C2 | 8.1% (inactive) |  |
| Nc1c(C(=O)OCC2CCCO2)c2nc3ccccc3nc2n1-c1ccc2c(c1)OCCO2 (centres undefined) | 0.3% (inactive) |  |
| CN(C)c1ccc(/C=C(/C#N)C(=O)NCc2ccccc2)o1 | 134% (inactive) |  |
| O=S(=O)(O)c1cc(O)c2c(O)c(N=Nc3cc(Cl)ccc3O)c(S(=O)(=O)O)cc2c1 | 55.7% (active) |  |
| O=C(O)c1ccc(COc2ccccc2/C=C2\NC(=O)N(Cc3ccccc3)C2=O)cc1 | 31.4% (inactive) |  |
| Cc1ccc(C)c(NC(=O)c2ccccc2NS(=O)(=O)c2cc([N+](=O)[O-])ccc2C)c1 | 47.1% (inactive) |  |
| O=C(N/N=C/c1ccncc1)c1cccs1 | -1.5% (inactive) |  |
| O=C(NC1CC1)C1CCN(C2CCN(C(=O)Cc3ccc4c(c3)OCO4)CC2)CC1 | 0.5% (inactive) |  |
| COc1ccc(/C=C2\SC(=N)N(c3nccs3)C2=O)cc1OC | 13.9% (inactive) |  |
| N#C/C(=C/c1ccc(N2CCCCC2)o1)C(=O)Nc1ccc2ccccc2c1 | 153% (inactive) |  |
| N#C/C(=C/c1ccc(-c2cc(C(=O)O)cc(C(=O)O)c2)o1)c1nc2ccccc2s1 | 92.9% (active) |  |
| CCOC(=O)c1sc(NC(=O)c2cc3n(n2)C(C(F)(F)F)CC(c2ccccc2)N3)c(C(=O)OCC)c1C (centres undefined) | 0.6% (inactive) |  |
| O=C(Nc1cccc(O)c1)c1ccc([N+](=O)[O-])cc1Cl | 0.3% (inactive) |  |
| COc1cc([N+](=O)[O-])ccc1N1C(=O)CC(Sc2nccc(C)n2)C1=O (centres undefined) | -1% (inactive) |  |
| CCOC(=O)c1c(NC(=S)Nc2ccc(Cl)cc2)sc2c1CCN(C)C2 | 23.1% (inactive) |  |
| O=C(CN1c2ccccc2Sc2ccccc21)N/N=C/c1ccc(Cl)cc1 | -1% (inactive) |  |

| Structure (SMILES) | inhibition (at 20 µM) | inhibition [1] [%] |
| --- | --- | --- |
| CCOC(=O)c1c(-c2ccc(OC)cc2)csc1/N=C/C1C(=O)CCCC1=O | 52.3% (inactive) | 2.2 |
| O=C(CNC(=O)c1ccccc1Br)N/N=C/c1cccnc1 | 0.5% (inactive) |  |
| CCCc1nc(SC)[nH]c(=O)c1C | -0.9% (inactive) |  |
| O=C1/C(=C/c2cccs2)CCC/C1=C\c1cccs1 | 31.9% (inactive) |  |
| Cc1ccc(-c2csc3ncnc(SCc4ccc(C(=O)O)cc4)c23)cc1 | 66.8% (active) |  |
| Cc1ccc(-c2ccc(/C=N\NC(=O)c3cc4c(ccc5ccccc54)o3)o2)cc1[N+](=O)[O-] | -1.4% (inactive) |  |
| O=C1/C(=C\c2ccco2)SC(=S)N1C1CCS(=O)(=O)C1 (centres undefined) | 40.7% (inactive) |  |
| COc1ccccc1CNC(=O)C1CC(c2ccccc2C(F)(F)F)=NO1 (centres undefined) | 0.6% (inactive) |  |
| CCC1=NN2C(=N)/C(=C\c3cccn3-c3c(C)cccc3C)C(=O)N=C2S1 | 25.7% (inactive) |  |
| COc1ccccc1NS(=O)(=O)c1ccc(N/N=C/c2c(C)nn(-c3ccccc3)c2N2CCCC2)c([N+](=O)[O-])c1 | -5.2% (inactive) |  |
| O=C(N/N=C/c1cccc([N+](=O)[O-])c1)c1cc(-c2ccc3c4c(cccc24)CC3)n[nH]1 | -6.3% (inactive) |  |
| COc1ccc2cc(/C=C3\SC(=S)NC3=O)c(N3CCOCC3)nc2c1 | 63.1% (active) |  |
| COc1ccccc1OCC(=O)Nc1ccc(S(=O)(=O)Nc2onc(C)c2C)cc1 | -0.4% (inactive) |  |
| CC(C)CN1CCC(=O)N(CCN=[N+]=[N-])CC1 | -1.2% (inactive) |  |
| CC(C)(C)NC(=O)NC(=O)COC(=O)c1cccc(NS(=O)(=O)c2ccc(F)c(F)c2)c1 | 5.9% (inactive) |  |
| CCN(CC)CCN(Cc1cc2cc3c(cc2[nH]c1=O)OCCO3)C(=S)NC | 2.5% (inactive) |  |
| Cc1cc(OCC(=O)NCc2cccnc2)c2c(C)c(Cc3ccccc3)c(=O)oc2c1 | 1.1% (inactive) |  |
| COc1ccccc1CN(C)C(=O)CNC(=O)c1cccc(Cl)c1 | 0.2% (inactive) |  |
| CCN(CC)S(=O)(=O)c1ccc(NC(=S)NC(=O)C2CCC2)cc1 | 0.1% (inactive) |  |
| Cc1ccc(CNC(=O)C2CCN(C(=O)c3cccc(Cl)c3)CC2)cc1 | 1.1% (inactive) |  |
